Assay results from PubChem BioAssay (NCI).
Compounds without any hit were thinned out: in the full panel of roughly 83,000, 20% have a hit.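 How to read the values: 0–100, growth inhibition (40 = 60% inhibited); 0, no net growth; -100 to 0, cell death (-40 = 40% of starting cells died; -100 = all dead).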 Unmarked numbers belong to inactive results. Activity calls are given as the source filed them. How the source made its calls: active means growth percent below 10; inactive means the rest.

Tested on: MDA-MB-468 breast
Assay: NCI-60 one-dose screen, 48 h (100 = growth as untreated, 0 = no growth, -100 = all killed)
Details: 10 µM unless noted

**Q.** How did the growth turn out when `COc1cccc2c(=O)c3c(sc12)c(N1CCNCC1)nc1ccccc13` was run?
**A.** The growth was 50.2%.

**Q.** `CCOC(=O)c1ccc2c(c1)ncn2-c1ccc(NC(=O)Nc2cccc(C)c2)cc1` was tested. Which growth did it give?
**A.** Its growth is 116%.

**Q.** For `COc1ccc(/C=C2\Oc3cc(OCCCN4CCCCC4)ccc3C2=O)cc1OC`, which growth is on record?
**A.** The growth was 76.4%.

**Q.** For `N[C@@H](Cc1ccccc1)[C@@H](O)C(=O)NCc1ccc(F)cc1`, which growth is on record?
**A.** Its growth is 114%.

**Q.** Which growth does the source give for `CCOC(=O)N1CCN(CCCCOc2ccc(C(C)(C)CC)cc2)CC1` here?
**A.** Its growth is 92.9%.

**Q.** For `CCCCCCCCCCC1CO1` (configuration not stated), which growth is on record?
**A.** The growth was 94.1%.

**Q.** How did the growth turn out when `Cc1nc(/N=C(\N)NC(=O)Nc2ccccc2Cl)sc1C` was run?
**A.** Its growth is 2.23% (active).

**Q.** How did the growth turn out when `CC(C)C[C@H](NC(=O)CCn1ccc2ccccc2c1=O)B(O)O` was run?
**A.** Its growth is 6.61% (active).

**Q.** With `COc1ccc(-c2cc(-c3ccccc3)nc(SCCCCCC(=O)NO)n2)cc1` as the molecule, how does the growth read?
**A.** The growth was 64.8%.

**Q.** For `COc1cccc(/C=C/C(=O)c2cc3c(N)c(C(=O)Nc4cccc5ccccc45)sc3nc2C)c1`, which growth is on record?
**A.** The growth was 17.4%.

**Q.** How did the growth turn out when `Nc1c(Cl)cc(/C=C2\C=Cc3ccccc32)cc1Cl` was run?
**A.** Its growth is 97.9%.

**Q.** How did the growth turn out when `CCCC1OC(c2ccc(C(C)C)cc2)OCC1CC` (configuration not stated) was run?
**A.** Its growth is 97.6%.
